Test [1] in a line: AP1 Signaling Pathway (AID 357).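 Also: ME-180 reporter cells stimulated with EGF at its EC50 level; % is scaled to controls: 0 for no effect and ±100 for the full control effect.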 Particulars: ME-180 AP-1-bla reporter, EGF-induced, beta-lactamase ratio, 5 h. Summed up:
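Modulation of EGF-driven AP-1 transcription was assessed with a beta-lactamase reporter in ME-180 cells. Compound and EC50 EGF were co-incubated 5 hours at 37 °C before 2.5-hour CCF4 loading at room temperature and dual-emission reading.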

For test [2], the target named is Cytochrome P450 1A2 (Homo sapiens) (UniProt P05177). Nature of the test: p450-cyp1a2 (AID 410; calls by dose curve; also: potency is read from the fitted curve at half-maximal effect;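 as to activity change, negative = inhibition: -100% = full effect of reference inhibitor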). Particulars: recombinant CYP1A2, luciferin-ME demethylation, luminescence; series mostly up to 57 µM. Summed up: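 Luminescent readout of luciferin formed from Luciferin-ME by human CYP1A2; data normalized against complete inhibition by 57 uM furafylline. Enzyme 20nM, substrate 100uM at Km, 100mM KPO4 buffer, 60 min reaction at room temperature.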

The nature of test [3]: NFAT Signaling Pathway (AID 444).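 Also: carbachol stimulus at about its EC50 of 1 µM final; % is scaled to controls: 0 for no effect and ±100 for the full control effect.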 The following applies: Jurkat NFAT-bla M1, carbachol, beta-lactamase ratio, 5 h. An outline of the steps:
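Jurkat cells with NFAT-driven β-lactamase reporter and co-expressed M1 receptor, stimulated with carbachol (final 1 uM, ~EC50), compound titration, 5 h at 37 °C. CCF4 loaded 1 h at RT; 460/530 nm ratio gave %activity and AC50.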

Test [4] is described as follows: Stat Signaling Pathway (AID 446).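 Also: ME-180 cervical cancer cells given 40 pM IL-6 alongside compound; SIE-controlled beta-lactamase reporter measured as 460/530 nm FRET emission ratio; % is scaled to controls: 0 for no effect and ±100 for the full control effect.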 Particulars: ME-180 SIE beta-lactamase reporter, IL-6 stimulated, 5 h. An outline of the steps:
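Reporter line: ME-180 cervical carcinoma, SIE-beta-lactamase. Treatment: compound with 40 pM IL-6, 5 hrs, 37 C, in low-serum OPTI-MEM with 10 mM HEPES pH 7.3. Detection: 460/530 nm fluorescence.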

The target of test [5] is Glucocorticoid receptor (Homo sapiens) (UniProt P04150). Nature of the test: GR-GFP Redistribution (AID 450;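 active = compounds whose dose series gives a full or clear partial fitted curve of increased nuclear translocation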; also: potency is read from the fitted curve at half-maximal effect). Particulars: U2OS GR-GFP nuclear translocation, laser cytometry, 2 h.
For test [6] the target is unchanged. Put plainly: GR-EFC Redistribution (AID 451; calls by dose curve; also: potency is read from the fitted curve at half-maximal effect). Particulars: CHO-K1 GR-EFC translocation, beta-gal luminescence, 2 h. An outline of the steps:
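CHO-K1 cells expressing nuclear EA and GR-ED fragments of b-gal; compounds titrated up to 46 uM final, 2 h at 37 C. GR nuclear translocation read as complemented b-gal luminescence after 1 h RT detection.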

The target in test [7] is Mitogen-activated protein kinase 10 (Mus musculus) (UniProt Q61831). Nature of the test: JNK3 AlphaScreen Assay (AID 530).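 Also: kinase came from lysate of stimulated human HepG2 cells; signal reports phosphorylation of biotinylated GST-cJun 1-79 at Ser73 with 10 µM ATP; % is scaled to controls: 0 for no effect and ±100 for the full control effect.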 The following applies: JNK3 lysate, c-Jun phosphorylation; series mostly up to 57.1 µM. Summed up: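 Pre-activated (IL-1β/TNFα) JNK3 in HepG2 lysates phosphorylates biotin-GST-cJun(1-79), 10 uM ATP; anti-phospho-cJun(Ser73) AlphaScreen read at room temperature, pH 7.6 Tris buffer. Compounds pre-incubated 15 min as titrations.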
On the technique in general: Bead proximity is the source of the signal in Alpha formats.

Test [8] addresses 3',5'-cyclic-AMP phosphodiesterase 4B (Homo sapiens) (UniProt Q07343). Put plainly: qHTS Assay for Inhibitors of PDE-IV (AID 607; active = well fitted activation curve with a large enough effect in the main read-out, with a control signal flat, not every such curve was filed as active; also: % of control where 0% means no effect). The following applies: HEK293 ACTOne CNG channel cells, membrane potential fluorescence; series mostly up to 22.9 µM. Summed up:
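Cell-based read-out of cAMP via a modified cyclic nucleotide-gated channel and membrane potential dye (535/590 nm) in HEK293 cells expressing PDE4 endogenously. Compounds tested up to 22.9 uM final; 100 uM RO 20-1724 reference.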

The target in test [9] is Pyruvate kinase (Leishmania mexicana) (UniProt Q27686). Put plainly: qHTS Validation Assay for Inhibitors of Leishmania Mexicana Pyruvate Kinase (AID 945; active = well fitted curve in the direction sought with a large enough effect; an effect the other way counts as inactive or inconclusive;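 also: 0% = DMSO only neutral control wells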). The following applies: purified L. mexicana pyruvate kinase, enzyme activity, E451W mutant enzyme; series mostly up to 57.5 µM. An outline of the steps:
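qHTS eight-point titrations against 0.2 nM LmPYK (E451W) in imidazole buffer pH 7.2 with 0.5 mM PEP, 0.1 mM ADP; 1 h, room temperature. Readout: PKLight luminescence, normalized to neutral DMSO wells.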

In test [10] the target is Alpha-galactosidase A (Homo sapiens) (UniProt P06280). Put plainly: Counterscreen for Glucocerebrosidase Inhibitors: qHTS Assay for Human alpha-Galactosidase at pH 4.5 (AID 992; active = well fitted curve in the direction sought with a large enough effect; an effect the other way counts as inactive or inconclusive; also: 0% is about no effect). The following applies: purified enzyme, fluorogenic substrate; series mostly up to 76.9 µM. An outline of the steps: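 Quantitative HTS: compounds tested from 0.7 nM up to 77 uM against 2 nM enzyme with 80 uM 4-MU alpha-D-galactopyranoside. The 20 min room-temperature reaction is stopped with 1M NaOH/1M glycine, pH 10.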

Test [11] addresses alpha-glucosidase (Oryza sativa, rice) (UniProt Q653V4). Put plainly: Counterscreen for Glucocerebrosidase Inhibitors: qHTS Assay for Rice alpha-Glucosidase at pH 5.0 (AID 997; active = well fitted curve in the direction sought with a large enough effect; an effect the other way counts as inactive or inconclusive;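 also: 0% = full activity with enzyme and -100% = basal without enzyme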). Particulars: rice alpha-glucosidase enzyme activity; series mostly up to 76.9 µM. Summed up:
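Rice alpha-glucosidase (4 nM final) with 400 uM 4-methylumbelliferyl-alpha-D-glucopyranoside in citrate buffer pH 5.0, 20 min at room temperature, stopped at pH 10; fluorescence 365/440 nm, compounds 0.7 nM–77 uM, AC50 from Hill fits.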
On the technique in general: The purpose of a counterscreen is to sort out artefacts and off-target activity.

Test [12] in a line: qHTS Assay for Lipid Storage Modulators (AID 1519; calls by dose curve). Particulars: Drosophila S3 cells, BODIPY lipid droplet/cell ratio, laser cytometry, cells loaded with oleic acid; for activity change, negative = inhibition: at 25.7 µM (top of the series). Summed up:
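Cells seeded at 5,000 per well were treated with compounds over a concentration series and loaded with oleic acid (400 uM, as added). Lipid droplet fluorescence (488 nm excitation, 500-530 nm channel) was read by laser-scanning cytometry and normalized to 20 uM Triacsin C.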

Test [13] deals with Ubiquitin carboxyl-terminal hydrolase 1 (Homo sapiens) (UniProt O94782). Nature of the test: Inhibitors of USP1/UAF1: Pilot qHTS (AID 504865; active = well fitted curve in the direction sought with a large enough effect; an effect the other way counts as inactive or inconclusive;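 also: rhodamine fluorescence freed from ubiquitin-rhodamine substrate followed over time; top concentration of the series differs between compounds; % is scaled to controls: 0 for no effect and ±100 for the full control effect; nearly all actives have a fitted effect of over 35% in size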). Particulars: purified USP1/UAF1, Ub-rhodamine cleavage fluorescence; series mostly up to 54.9 µM. An outline of the steps: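 USP1/UAF1 complex (1nM) preincubated with compound 15 min at room temperature, then Ub-Rho substrate (150nM final) added. Fluorescence read kinetically at 480/540 nm, 6 reads every 60 seconds. Buffer: 50mM HEPES pH 7.8, 0.5mM EDTA, 0.1 mg/ml BSA, 1mM TCEP, 0.01% Tween-20.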

Test [14] has as its target ATP-dependent 6-phosphofructokinase (Trypanosoma brucei brucei) (UniProt O15648). Put plainly: qHTS Assay to Find Inhibitors of T. brucei phosphofructokinase: hit validation (AID 492961; active = well fitted curve in the direction sought with a large enough effect; an effect the other way counts as inactive or inconclusive). Particulars: T. brucei PFK, ADP-Glo luminescence; series mostly up to 24.3 µM. Summed up: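 Compounds titrated; %activity normalized to 0x and 1x enzyme controls, curve-fitted. Readout: ADP-Glo luminescence after 45 min room-temperature reaction of 1.25 nM PFK, 0.1 mM ATP, 0.5 mM F6P, pH 8.0.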
Background: qHTS replaces the single test concentration by a dilution series.

For test [15], the target named is Luciferin 4-monooxygenase (Photinus pyralis) (UniProt P08659). Put plainly: Biochemical firefly luciferase enzyme assay for NPC (AID 624030; active = well fitted curve in the direction sought with a large enough effect; an effect the other way counts as inactive or inconclusive;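 also: purified P. pyralis luciferase at 10 nM with luciferin and ATP substrate; 0% = DMSO and -100% = full luciferase inhibition by PTC124 control; nearly all actives have a fitted effect of over 70% in size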). Particulars: purified P. pyralis luciferase, luminescence, 5 min; series mostly up to 58.6 µM. An outline of the steps: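 Purified P. pyralis luciferase at 10 nM in 50 mM Tris Acetate (final), luminescence read within 5 minutes of enzyme addition to compounds. Activity normalised to PTC124 versus DMSO; concentration-response curves classed by r2, magnitude and activity.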

Test [16] in a line: qHTS profiling for inhibitors of Plasmodium falciparum proliferation (AID 504749; active = well fitted curve in the direction sought with a large enough effect; an effect the other way counts as inactive or inconclusive;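 also: 0% = DMSO vehicle and full inhibition = artemisinin control; nearly all actives have a fitted effect of over 60% in size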). The following applies: P. falciparum in erythrocytes, SYBR Green DNA, 72 h, at 28.7 µM (top of the series). Summed up: (§1)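 P. falciparum-infected erythrocytes (0.3% parasitemia, 2.5% hematocrit) incubated with compound 72 h at 37 C, 5% CO2. Parasite DNA detected by SYBR Green after lysis, overnight at room temperature; normalised to 0.29 uM artemisinin and DMSO.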

A further test has as its system AS120. Described as above. Particulars: P. falciparum in erythrocytes, SYBR Green DNA, 72 h; series mostly up to 28.7 µM. Summed up: as §1
The subject of another test is CP238. The test is described as above. The following applies: P. falciparum in erythrocytes, SYBR Green DNA, 72 h; series mostly up to 12.8 µM. An outline of the steps: as §1
The test system of another test is CP265. The description is as above. The following applies: P. falciparum in erythrocytes, SYBR Green DNA, 72 h; series mostly up to 12.8 µM. Summed up: as §1
A further test deals with FAB9. Described as above. The following applies: P. falciparum in erythrocytes, SYBR Green DNA, 72 h; series mostly up to 12.8 µM. An outline of the steps: as §1
Where [17] appears, read: measured here: cell count channel max response.
Setting [18] is: measured here: lipid channel max response.
[19] abbreviates: at 7.69 µM (top of the series) unless noted.

“And” between values parts separate entries of the source, which are not always exact repeats. Identical values can stand only once. Results filed as inconclusive are left out. The source made the active and inactive calls. Unless noted, calls follow the shape of the dose curve; as a rule, active = well fitted curve in either direction with a large enough effect (not every such curve was filed as active); inconclusive = small, poorly fitted or top-dose-only effect, or another doubt; inactive = flat fitted curve, though single readings scatter.

Sequence of Ubiquitin carboxyl-terminal hydrolase 1 (Homo sapiens) (O94782 whole entry, looked up): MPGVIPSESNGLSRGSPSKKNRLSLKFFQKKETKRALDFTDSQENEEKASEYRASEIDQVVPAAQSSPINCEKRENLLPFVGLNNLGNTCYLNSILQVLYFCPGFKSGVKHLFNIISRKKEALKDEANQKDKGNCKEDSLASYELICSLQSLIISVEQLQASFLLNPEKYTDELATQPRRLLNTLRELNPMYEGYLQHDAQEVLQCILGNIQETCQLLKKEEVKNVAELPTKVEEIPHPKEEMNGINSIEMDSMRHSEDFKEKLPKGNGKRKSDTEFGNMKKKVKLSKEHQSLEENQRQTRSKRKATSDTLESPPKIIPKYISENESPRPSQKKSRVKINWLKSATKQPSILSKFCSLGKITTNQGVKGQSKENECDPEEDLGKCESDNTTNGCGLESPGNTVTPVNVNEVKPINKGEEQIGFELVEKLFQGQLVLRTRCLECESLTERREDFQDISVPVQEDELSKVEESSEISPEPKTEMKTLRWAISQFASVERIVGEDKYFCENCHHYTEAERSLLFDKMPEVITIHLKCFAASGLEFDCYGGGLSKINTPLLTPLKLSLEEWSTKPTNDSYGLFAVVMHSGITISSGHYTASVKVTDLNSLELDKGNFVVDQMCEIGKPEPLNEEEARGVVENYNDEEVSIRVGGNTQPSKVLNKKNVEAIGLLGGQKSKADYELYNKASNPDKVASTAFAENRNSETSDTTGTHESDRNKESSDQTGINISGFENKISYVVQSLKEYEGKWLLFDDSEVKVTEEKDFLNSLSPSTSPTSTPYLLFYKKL
Sequence of Cytochrome P450 1A2 (Homo sapiens) (P05177 whole entry, looked up): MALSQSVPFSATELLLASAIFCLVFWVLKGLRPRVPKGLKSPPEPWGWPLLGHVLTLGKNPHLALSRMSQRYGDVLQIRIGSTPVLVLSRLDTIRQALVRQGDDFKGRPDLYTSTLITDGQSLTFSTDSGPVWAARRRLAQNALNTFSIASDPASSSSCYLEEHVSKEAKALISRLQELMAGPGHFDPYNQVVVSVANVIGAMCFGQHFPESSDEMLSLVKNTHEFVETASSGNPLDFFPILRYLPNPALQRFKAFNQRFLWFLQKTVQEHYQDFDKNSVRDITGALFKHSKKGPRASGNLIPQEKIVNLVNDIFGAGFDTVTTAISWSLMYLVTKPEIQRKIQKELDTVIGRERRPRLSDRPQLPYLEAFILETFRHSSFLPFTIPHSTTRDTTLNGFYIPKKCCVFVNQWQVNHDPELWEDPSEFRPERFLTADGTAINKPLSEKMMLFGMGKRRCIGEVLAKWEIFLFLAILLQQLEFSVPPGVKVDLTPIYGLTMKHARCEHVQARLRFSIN
Sequence of 3',5'-cyclic-AMP phosphodiesterase 4B (Homo sapiens) (Q07343 whole entry, looked up): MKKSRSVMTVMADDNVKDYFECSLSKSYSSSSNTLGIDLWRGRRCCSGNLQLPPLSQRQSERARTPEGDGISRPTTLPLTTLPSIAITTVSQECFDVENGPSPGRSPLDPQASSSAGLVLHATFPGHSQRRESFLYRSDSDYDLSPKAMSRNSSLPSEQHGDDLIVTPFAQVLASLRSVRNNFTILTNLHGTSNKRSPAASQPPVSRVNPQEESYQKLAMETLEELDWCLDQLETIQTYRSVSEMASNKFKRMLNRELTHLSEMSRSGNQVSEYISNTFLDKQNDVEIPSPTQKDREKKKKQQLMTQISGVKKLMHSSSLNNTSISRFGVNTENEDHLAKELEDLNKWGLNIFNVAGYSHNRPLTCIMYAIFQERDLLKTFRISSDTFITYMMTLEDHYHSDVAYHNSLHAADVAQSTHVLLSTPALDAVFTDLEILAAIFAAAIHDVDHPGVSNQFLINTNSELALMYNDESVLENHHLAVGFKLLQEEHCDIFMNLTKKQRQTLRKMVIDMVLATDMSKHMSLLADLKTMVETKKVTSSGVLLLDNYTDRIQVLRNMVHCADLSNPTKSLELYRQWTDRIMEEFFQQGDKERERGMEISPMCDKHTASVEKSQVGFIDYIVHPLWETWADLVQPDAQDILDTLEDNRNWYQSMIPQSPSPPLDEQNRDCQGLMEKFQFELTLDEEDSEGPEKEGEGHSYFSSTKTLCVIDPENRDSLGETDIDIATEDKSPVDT
Sequence of Pyruvate kinase (Leishmania mexicana) (Q27686 2-499 E452W): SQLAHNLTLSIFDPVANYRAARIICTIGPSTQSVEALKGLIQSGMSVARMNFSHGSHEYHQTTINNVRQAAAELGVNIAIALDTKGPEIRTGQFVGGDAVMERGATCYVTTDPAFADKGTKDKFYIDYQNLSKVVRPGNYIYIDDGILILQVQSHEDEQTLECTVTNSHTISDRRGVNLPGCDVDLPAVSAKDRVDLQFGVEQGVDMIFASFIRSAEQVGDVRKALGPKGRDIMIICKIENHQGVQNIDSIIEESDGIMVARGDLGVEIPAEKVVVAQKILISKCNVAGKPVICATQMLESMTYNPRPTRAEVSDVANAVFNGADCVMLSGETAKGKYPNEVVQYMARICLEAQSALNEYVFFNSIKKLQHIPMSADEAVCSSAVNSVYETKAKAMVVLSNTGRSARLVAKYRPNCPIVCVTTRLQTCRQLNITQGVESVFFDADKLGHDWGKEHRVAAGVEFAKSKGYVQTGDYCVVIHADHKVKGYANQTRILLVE
Sequence of Alpha-galactosidase A (Homo sapiens) (P06280 whole entry, looked up): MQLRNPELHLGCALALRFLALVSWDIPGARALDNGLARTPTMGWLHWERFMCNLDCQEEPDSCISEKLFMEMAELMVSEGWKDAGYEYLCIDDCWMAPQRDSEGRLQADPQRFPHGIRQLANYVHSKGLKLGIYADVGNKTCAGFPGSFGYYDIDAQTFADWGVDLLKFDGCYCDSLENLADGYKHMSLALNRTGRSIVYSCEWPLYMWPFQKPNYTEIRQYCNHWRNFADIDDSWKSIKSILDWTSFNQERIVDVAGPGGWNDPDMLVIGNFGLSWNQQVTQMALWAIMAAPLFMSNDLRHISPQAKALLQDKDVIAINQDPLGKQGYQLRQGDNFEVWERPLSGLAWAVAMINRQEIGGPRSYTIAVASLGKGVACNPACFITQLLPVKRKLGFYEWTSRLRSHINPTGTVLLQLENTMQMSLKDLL
Sequence of Glucocorticoid receptor (Homo sapiens) (P04150 whole entry, looked up): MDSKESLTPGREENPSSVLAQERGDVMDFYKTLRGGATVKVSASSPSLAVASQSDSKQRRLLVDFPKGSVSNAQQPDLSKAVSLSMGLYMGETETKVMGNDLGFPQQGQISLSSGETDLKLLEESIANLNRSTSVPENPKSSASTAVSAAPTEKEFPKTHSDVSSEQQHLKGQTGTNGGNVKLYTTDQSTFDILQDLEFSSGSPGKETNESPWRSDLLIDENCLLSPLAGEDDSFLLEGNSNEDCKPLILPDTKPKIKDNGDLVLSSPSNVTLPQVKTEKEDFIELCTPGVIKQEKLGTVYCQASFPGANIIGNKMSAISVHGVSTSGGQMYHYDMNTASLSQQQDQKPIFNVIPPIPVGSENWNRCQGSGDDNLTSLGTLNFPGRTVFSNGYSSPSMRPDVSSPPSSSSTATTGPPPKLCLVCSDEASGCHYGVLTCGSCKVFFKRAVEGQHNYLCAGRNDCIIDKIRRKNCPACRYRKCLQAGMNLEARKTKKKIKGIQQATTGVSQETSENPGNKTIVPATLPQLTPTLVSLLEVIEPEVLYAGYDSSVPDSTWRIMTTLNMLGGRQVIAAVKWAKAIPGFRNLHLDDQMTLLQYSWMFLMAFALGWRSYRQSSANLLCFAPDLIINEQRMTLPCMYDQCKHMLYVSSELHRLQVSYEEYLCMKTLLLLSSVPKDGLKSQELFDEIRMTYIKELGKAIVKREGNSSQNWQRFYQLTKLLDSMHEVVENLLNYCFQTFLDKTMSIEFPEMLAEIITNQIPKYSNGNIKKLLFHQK
Sequence of ATP-dependent 6-phosphofructokinase (Trypanosoma brucei brucei) (O15648 whole entry, looked up): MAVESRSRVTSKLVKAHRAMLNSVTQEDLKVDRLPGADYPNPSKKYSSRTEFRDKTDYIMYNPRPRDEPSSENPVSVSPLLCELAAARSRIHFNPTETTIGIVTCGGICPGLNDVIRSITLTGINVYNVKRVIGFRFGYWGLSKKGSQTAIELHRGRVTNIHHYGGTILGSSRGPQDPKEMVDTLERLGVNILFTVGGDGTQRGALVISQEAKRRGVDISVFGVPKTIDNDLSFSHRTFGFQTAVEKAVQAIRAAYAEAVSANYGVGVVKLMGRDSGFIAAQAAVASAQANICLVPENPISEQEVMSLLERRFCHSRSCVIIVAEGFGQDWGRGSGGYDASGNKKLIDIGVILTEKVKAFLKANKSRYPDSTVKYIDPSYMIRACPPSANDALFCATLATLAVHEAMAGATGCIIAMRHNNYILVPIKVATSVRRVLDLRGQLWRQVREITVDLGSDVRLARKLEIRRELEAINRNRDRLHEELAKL
Sequence of Luciferin 4-monooxygenase (Photinus pyralis) (P08659 whole entry, looked up): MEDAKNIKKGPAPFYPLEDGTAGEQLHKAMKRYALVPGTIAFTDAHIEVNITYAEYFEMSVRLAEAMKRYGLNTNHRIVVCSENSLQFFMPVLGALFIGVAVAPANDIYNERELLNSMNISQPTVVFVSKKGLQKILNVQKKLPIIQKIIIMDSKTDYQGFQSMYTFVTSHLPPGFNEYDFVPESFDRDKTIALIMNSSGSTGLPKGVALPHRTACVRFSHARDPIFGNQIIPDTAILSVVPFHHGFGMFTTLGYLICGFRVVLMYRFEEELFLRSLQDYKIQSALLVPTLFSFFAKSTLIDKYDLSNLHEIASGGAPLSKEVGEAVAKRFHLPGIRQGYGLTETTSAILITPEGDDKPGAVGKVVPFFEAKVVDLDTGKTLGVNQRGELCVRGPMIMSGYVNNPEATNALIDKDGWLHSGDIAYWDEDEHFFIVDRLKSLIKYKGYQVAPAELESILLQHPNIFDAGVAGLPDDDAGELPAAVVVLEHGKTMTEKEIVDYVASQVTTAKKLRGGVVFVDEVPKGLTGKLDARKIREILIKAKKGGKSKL

For the compound `COc1cc(=O)n(C)c2c(OC[C@@H](O)C(C)(C)O)cccc12`, the activity change, negative = inhibition in test [1] (at 17.2 µM (top of the series)) was 11.5% (inactive); in [1] (at 38 µM (top of the series)) it was 3.48% (inactive); in test [3] (at 17.2 µM (top of the series)), 1.64% (inactive); in test [3] (at 38 µM (top of the series)), 5.18% (inactive); in test [12] it was -2.03% (inactive). In addition, the Potency is 20 µM (active) and 12.6 µM (active) in [2]; > 46 µM (inactive) and > 20.6 µM (inactive) in test [5]; > 46 µM (inactive) and > 20.6 µM (inactive) in test [6]. For the same compound, the activity, negative = inhibition in [4] (at 17.2 µM (top of the series)) is -4.39% (inactive); in test [4] (at 38 µM (top of the series)) it was 1.34% (inactive). Moreover, the Potency result in [7], in test [8] and in test [13] was “inactive” in each case. Besides, the compound was called inactive in test [9], in test [10] and in [11]. Moreover, the max response in test [12] (setting [17]) is -7.54%; in [12] (setting [18]), -18.8%.
Take `N[C@H](C(=O)N[C@@H]1C(=O)N2C(C(=O)O)=C(Cl)CS[C@@H]12)c1ccccc1`: the activity change, negative = inhibition in test [1] (at 17.2 µM (top of the series)) is 6.26% (inactive) and -9.38% (inactive); in test [1] (at 38 µM (top of the series)), -4.53% (inactive); in [3] (at 17.2 µM (top of the series)), -10.5% (inactive) and 0.734% (inactive); in [3] (at 38 µM (top of the series)), 5.52% (inactive); in test [12], -0.721% (inactive) and -1.78% (inactive). Moreover, the Potency result in [2], in [7], in test [8] and in [13] was “inactive” in each case. Moreover, the activity, negative = inhibition in test [4] (at 17.2 µM (top of the series)) was -10.4% (inactive) and 2.37% (inactive); in [4] (at 38 µM (top of the series)), 22.7% (inactive). For the same compound, the Potency in test [5] was > 46 µM (inactive) and > 20.6 µM (inactive); in test [6] it was > 46 µM (inactive) and > 20.6 µM (inactive). The compound was classed as inactive in [9], in test [10] and in test [11]. The max response was -2.76% and 11.1% in [12] (setting [17]); -3.03% and 9.1% in [12] (setting [18]).
`C[C@@H](C[N+](C)(C)C)OC(N)=O`: the activity change, negative = inhibition in [1] (at 17.2 µM (top of the series)) was 2.54% (inactive); in [1] (at 38 µM (top of the series)), 13.3% (inactive); in [3] (at 17.2 µM (top of the series)), 9.21% (inactive); in test [3] (at 38 µM (top of the series)) it was 17.1% (inactive); in test [12], -1.39% (inactive). For the same compound, the Potency result in [2], in test [7], in test [8] and in [13] was “inactive” each time. Also, the activity, negative = inhibition in test [4] (setting [19]) is -3.42% [at 17.2 µM] (inactive). Also, the Potency was > 46 µM (inactive) and > 20.6 µM (inactive) in [5]; > 46 µM (inactive) and > 20.6 µM (inactive) in test [6]. Further, the compound was classed as inactive in test [9], in [10] and in test [11]. The results for the max response in test [12] (setting [17]) and in test [12] (setting [18]) were -0.356% and -3.27%, respectively.
On to `CC[C@H](NC(C)C)[C@H](O)c1ccc(O)c(O)c1`, for which the activity change, negative = inhibition in test [1] (at 17.2 µM (top of the series)) is -20.6% (inactive); in [1] (at 38 µM (top of the series)), -15.3% (inactive); in test [3] (setting [19]), -6.46% [at 17.2 µM] (inactive); in [12], -0.896% (inactive). Further, the Potency in test [2] was 15.8 µM (active) and 12.6 µM (active). Also, the activity, negative = inhibition in [4] (at 17.2 µM (top of the series)) was 3.17% (inactive); in test [4] (at 38 µM (top of the series)), -26.1% (inactive); in test [16] (parasite line A), 4.3% (inactive); in [16] (parasite line B), -2.19% (inactive). For the same compound, the Potency result (in test [7]; in test [8]; in test [13]; in the test on AS120; in the test with CP238; in the test on CP265) was “inactive” throughout. Also, the Potency entry with FAB9 was “inactive”. Moreover, the result in test [9], in test [10], in [11], in test [14] and in test [15] was inactive. The max response in test [12] (setting [17]) was -4.02%; in test [12] (setting [18]), -11.2%.

The values above are taken from PubChem BioAssay (NCATS).
